In PubChem BioAssay (NCATS):
Records with an inconclusive call do not appear. Unmarked numbers belong to inactive results. Activity calls are given as the source filed them. The call rests on the fitted dose curve; in most records, active means well fitted cell-killing curve with a large enough effect; inconclusive means small, poorly fitted or top-dose-only effect, or effect the other way; inactive means no such curve, though single readings can be large or run the other way.

Assays:
[1] = Viability qHTS for spleen associated tyrosine kinase inhibitor (SYKi) naive MV4-11 cells (AID 1963823); further: nearly all actives have a fitted effect of over 40% in size
Method in brief: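 CellTiter-Glo luminescence, 10 min room-temperature incubation, gave viability. Cells: naive MV4-11 (500/well), treated 72 hr at 37 C, 5% CO2.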

[2] = Viability qHTS for spleen associated tyrosine kinase inhibitor (SYKi) drug resistant MV4-11 cells (AID 1963824); further: nearly all actives have a fitted effect of over 35% in size
Method in brief: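 SYK-inhibitor-resistant MV4-11 AML cells were seeded at 500 per well onto compound and cultured 72 hours (37 °C, 5% CO2). CellTiter-Glo was then added, and after 10 min at room temperature, luminescence gave viability.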
Potency means the concentration at half of the fitted maximal effect.

With `CC(=O)/C=C/C1(O)C(C)CC(O[C@@H]2O[C@H](CO)[C@@H](O)[C@H](O)[C@H]2O)CC1(C)C` (some centres undefined) the Potency [1] was “inactive” and the Potency [2] was “inactive”.
For `C=CC(=O)N1CCN(C(=O)CNc2cc(-c3ccccc3Cl)c(Cl)cc2OC)CC1`, the Potency [1] was 10.3 µM (active) and the Potency [2] was 11.6 µM (active).
For `CC(/C=C/C=C(\C)C(=O)O[C@@H]1O[C@H](CO[C@@H]2O[C@H](CO)[C@@H](O)[C@H](O)[C@H]2O)[C@@H](O)[C@H](O)[C@H]1O)=C\C=C\C=C(C)\C=C\C=C(/C)C(=O)O[C@@H]1C[C@](O)(C(=O)O)C[C@@H](O)[C@H]1OC(=O)/C=C/c1ccc(O)c(O)c1`, the viability (% of control) [1] was 78.4% [at 9.25 µM] and the viability, % of control [2] was 91.1% [at 9.25 µM].
For `CCC(C)/C=C(C)/C=C/C1=CC2=C(Cl)C(=O)C(C)(OC(C)=O)C(=O)C2=CN1C1CCCCN(C(CCC(N)=O)C(=O)O)C1=O` (centres undefined), the Potency [1] was “inactive” and the Potency [2] was “inactive”.
`CC(=O)N[C@H]1[C@H](O[C@H]2CC[C@@]3(C)C(CC[C@]4(C)C3CC=C3C5CC(C)(C)CC[C@]5(C(=O)O)[C@H](O)C[C@]34C)C2(C)C)O[C@H](CO[C@@H]2OC[C@H](O)[C@H](O)[C@H]2O[C@@H]2OC[C@@H](O)[C@H](O)[C@H]2O)[C@@H](O)[C@@H]1O` (some centres undefined) showed a viability (% of control) [1] of 83.2% [at 9.25 µM] and a viability, % of control [2] of 113% [at 9.25 µM].
For `CCC(C)/C=C(C)/C=C/C1=CC2=C(Cl)C(=O)C(C)(OC(C)=O)C(=O)C2=CN1CCCCC(N)C(=O)O` (centres undefined), the Potency [1] was “inactive” and the Potency [2] was “inactive”.
For `CC(C)=CCC[C@](C)(O[C@@H]1O[C@H](CO[C@@H]2OC[C@@H](O)[C@H](O)[C@H]2O)[C@@H](O)[C@H](O)[C@H]1O)[C@H]1CC[C@]2(C)[C@@H]1[C@H](O)C[C@@H]1[C@@]3(C)CC[C@H](O[C@@H]4O[C@H](CO)[C@@H](O)[C@H](O)[C@H]4O[C@@H]4O[C@H](CO)[C@@H](O)[C@H](O)[C@H]4O)C(C)(C)[C@@H]3CC[C@]12C`, the Potency [1] was “inactive” and the Potency [2] was “inactive”.
In the case of `O=c1nc(-c2ccccn2)sc2ccccc12`, the Potency [1] was 1.84 µM (active) and the Potency [2] was 2.59 µM (active).
In the case of `CCOC(=O)c1cccc(CNc2ccc(N(C)C(=O)Nc3ccccc3)cc2)c1`, the Potency [1] was 18.4 µM (active) and the Potency [2] was 11.6 µM (active).
For `CC1(C=O)CC[C@]2(C(=O)O[C@@H]3O[C@H](CO)[C@@H](O)[C@H](O)[C@H]3O)CC[C@]3(C)C(=CCC4[C@@]5(C)C[C@H](O)[C@H](O[C@@H]6OC[C@@H](O)[C@H](O)[C@H]6O)[C@@](C)(CO)C5CC[C@]43C)C2C1` (some centres undefined), the viability (% of control) [1] was 95.5% [at 9.25 µM] and the viability, % of control [2] was 103% [at 9.25 µM].
With `Cc1ncc(CCCN(C)C)cc1Nc1ncc2c(n1)-c1ccc(C(F)(F)F)cc1NC(=S)C2` the Potency [1] was 0.0517 µM (active) and the Potency [2] was 0.0206 µM (active).
With `CC(C)(C)c1ccc(NC(=O)N2CCN(c3ncccc3Cl)CC2)cc1` the Potency [1] was 3.66 µM (active) and the Potency [2] was 4.11 µM (active).
In the case of `C=C1C(=O)OC2C(OC(=O)C=C(C)C)C(C)=C3C(=O)C=C(C)C3C(O)C12` (centres undefined), the Potency [1] was 2.02 µM (active) and the Potency [2] was 1.61 µM (active).
In the case of `CC1C(O)C(O)C2C(C(=O)OCCc3ccc(O)cc3)=COC(O[C@@H]3O[C@H](CO)[C@@H](O)[C@H](O)[C@H]3O)C12` (some centres undefined), the Potency [1] was “inactive” and the Potency [2] was “inactive”.
With `C=C1CCC[C@]2(C)C[C@]3(O)OC(=O)C(C)=C3C[C@@H]12` the Potency [1] was “inactive” and the Potency [2] was “inactive”.
With `COc1cc(O)cc(C)c1C(=O)O[C@@H]1[C@H](O)[C@@H](CO)O[C@H]1n1ccc(=O)[nH]c1=O` the Potency [1] was 2.82 µM (active) and the Potency [2] was 2 µM (active).
With `CN[C@H]1CN(c2ccc3c(=O)c(C(=O)O)cn(-c4nccs4)c3n2)C[C@@H]1OC` the Potency [1] was 0.605 µM (active) and the Potency [2] was 0.428 µM (active).
In the case of `C=C1CC[C@@H](O)[C@]2(C)C[C@H]3OC(=O)C(=C)[C@H]3CC12` (some centres undefined), the Potency [1] was 14.6 µM (active) and the Potency [2] was 6.51 µM (active).
With `COc1ccc(C(=O)N(CCC(C)C)Cc2nc(C)c(C)n2Cc2ccccc2C)c(OC)c1` the Potency [1] was 20.6 µM (active) and the Potency [2] was 20.6 µM (active).
For `C=C(C)C(=O)O[C@H]1C[C@@](C)(O)C2(O)CCC(C)(/C=C3/OC(=O)C(COC)=C31)O2` (some centres undefined), the Potency [1] was 0.718 µM (active) and the Potency [2] was 0.453 µM (active).
In the case of `Clc1ccc(Nc2nc3ccccc3c3nc(C4CCCCC4)[nH]c23)cc1Cl`, the Potency [1] was 18.4 µM (active) and the Potency [2] was 8.2 µM (active).
For `CNC12CC3C[C@@](C)(C1)C[C@](C)(C3)C2`, the Potency [1] was “inactive” and the Potency [2] was “inactive”.
In the case of `O=C1NC2CCCCN2C12CCN(CCCN1c3ccccc3CCc3ccc(Cl)cc31)CC2` (centres undefined), the Potency [1] was 10.3 µM (active) and the Potency [2] was 4.61 µM (active).
For `C#CCN(Cc1cc2c(=O)n(C)c(CN3CCN(C)CC3)nc2cc1Cl)c1ccc(C(=O)NCc2cccnc2)cc1`, the Potency [1] was “inactive” and the Potency [2] was “inactive”.
For `C=C[C@]1(C)C=C2CCC3C(C)(CCC[C@@]3(C)C(=O)O)C2CC1` (some centres undefined), the Potency [1] was “inactive” and the Potency [2] was “inactive”.
With `COc1ccc2cc(C(C)C(=O)Oc3ccc(C(N)=S)cc3)ccc2c1` (centres undefined) the Potency [1] was “inactive” and the Potency [2] was “inactive”.
In the case of `Nc1nc(NC2CC2)cc(-c2cccc(Cl)c2Cl)n1`, the Potency [1] was 10.3 µM (active) and the Potency [2] was 7.31 µM (active).
